Test results reported in PubChem BioAssay AID1159580 (chemical genetic matrix, 2015).
Hit rate of the full screen: of about 5,500 compounds, about 2,000 (36%) were called active. Roughly 18% stayed inconclusive and do not appear here. Rule as the data show it: active = normalized growth mostly below about 0.91 (no sharp cut-off); inconclusive = no clear call, values can overlap the other calls; inactive = mostly above about 0.92. The list shows a part of the results.

Experiment: chemical genetic growth profiling, strain panel (AID 1159580);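 also: tested at 20 µM; growth read once vehicle control cultures reached saturation at 30 °C; 1 = growth at the plate median or of vehicle wells; lower values mean less growth of the strain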
Conditions: S. cerevisiae deletion strains, growth OD

Measured: normalized growth

CC[C@]1(O)CC2CN(CCc3c([nH]c4ccccc34)[C@@](C(=O)OC)(c3cc4c(cc3OC)N(C)[C@H]3[C@@](O)(C(=O)OC)[C@H](OC(C)=O)[C@]5(CC)C=CCN6CC[C@]43[C@@H]65)C2)C1 (some centres undefined)
inactive: locus YAL021C, strain ccr4, active compounds read low 1 | locus YAL026C, strain drs2, active compounds read low 0.948 | locus YAL030W, strain snc1, active compounds read low 0.985 | locus YBL061C, strain skt5, active compounds read low 0.975 | locus YBR009C, strain hhf1, active compounds read low 0.941 | locus YBR023C, strain chs3, active compounds read low 0.984 | locus YBR171W, strain sec66, active compounds read low 0.959 | locus YBR231C, strain swc5, active compounds read low 0.982 | locus YBR279W, strain paf1, active compounds read low 0.98 | locus YCL011C, strain gbp2, active compounds read low 0.983 | locus YCL016C, strain dcc1, active compounds read low 1.01 | locus YCL061C, strain MRC1, active compounds read low 1.02 | locus YCL069W, strain vba3, active compounds read low 0.969 | locus YCR088W, strain abp1, active compounds read low 0.974 | locus YDL005C, strain med2, active compounds read low 0.972 | locus YDL040C, strain nat1, active compounds read low 0.969 | locus YDR001C, strain nth1, active compounds read low 0.973 | locus YDR069C, strain doa4, active compounds read low 1 | locus YDR137W, strain rgp1, active compounds read low 0.979 | locus YDR159W, strain sac3, active compounds read low 0.928 | locus YDR195W, strain ref2 0.951 | locus YDR297W, strain sur2, active compounds read low 0.975 | locus YDR334W, strain swr1, active compounds read low 0.955 | locus YDR335W, strain msn5, active compounds read low 0.981 | locus YDR392W, strain spt3, active compounds read low 0.859 | locus YEL003W, strain gim4, active compounds read low 0.954 | locus YEL037C, strain rad23, active compounds read low 0.963 | locus YEL061C, strain CIN8 (second series), active compounds read low 0.962 | locus YER015W, strain faa2, active compounds read low 0.961 | locus YER016W, strain bim1, active compounds read low 0.989 | locus YER111C, strain swi4, active compounds read low 0.972 | locus YER155C, strain BEM2 (second series), active compounds read low 0.907 | locus YFR010W, strain ubp6, active compounds read low 0.948 | locus YGL167C, strain pmr1, active compounds read low 0.972 | locus YGL173C, strain kem1, active compounds read low 0.976 | locus YGL227W, strain vid30, active compounds read low 0.947 | locus YGL240W, strain doc1, active compounds read low 0.954 | locus YGL253W, strain hxk2, active compounds read low 1.01 | locus YHR013C, strain ard1, active compounds read low 0.949 | locus YHR027C, strain rpn1, active compounds read low 0.957 | locus YHR030C, strain SLT2, active compounds read low 0.991 | locus YHR079C, strain IRE1, active compounds read low 0.975 | locus YHR142W, strain chs7, active compounds read low 1.02 | locus YJL092W, strain hpr5, active compounds read low 0.973 | locus YJL095W, strain BCK1 (second series), active compounds read low 0.978 | locus YJL095W, strain BCK1, active compounds read low 0.992 | locus YJL115W, strain asf1, active compounds read low 0.956 | locus YJL129C, strain trk1, active compounds read low 0.986 | locus YJL154C, strain vps35, active compounds read low 0.965 | locus YJL164C, strain tpk1, active compounds read low 0.956 | locus YJL166W, strain qcr8, active compounds read low 0.998 | locus YJL187C, strain SWE1, active compounds read low 0.974 | locus YJR066W, strain TOR1, active compounds read low 0.965 | locus YKL160W, strain elf1, active compounds read low 1.05 | locus YKR026C, strain gcn3, active compounds read low 0.975 | locus YKR091W, strain srl3, active compounds read low 0.98 | locus YLL001W, strain dnm1, active compounds read low 1.05 | locus YLL026W, active compounds read low 0.979 | locus YLL041C, strain sdh2, active compounds read low 0.964 | locus YLR027C, strain aat2, active compounds read low 0.987 | locus YLR113W, strain HOG1, active compounds read low 0.955 | locus YLR221C, strain rsa3, active compounds read low 1.04 | locus YLR258W, strain gsy2, active compounds read low 0.979 | locus YLR262C, strain YPT6 (second series), active compounds read low 0.968 | locus YLR320W, strain mms22, active compounds read low 1.04 | locus YLR342W, strain FKS1, active compounds read low 0.977 | locus YLR357W, strain rsc2, active compounds read low 0.974 | locus YLR370C, strain arc18, active compounds read low 0.989 | locus YLR384C, strain iki3, active compounds read low 0.967 | locus YML120C, strain ndi1, active compounds read low 1.01 | locus YMR058W, strain fet3, active compounds read low 0.977 | locus YMR125W, strain sto1, active compounds read low 1.02 | locus YMR129W, active compounds read low 0.967 | locus YMR205C, strain PFK2, active compounds read low 1.01 | locus YMR231W, strain pep5, active compounds read low 0.966 | locus YNL071W, strain lat1, active compounds read low 0.963 | locus YNL183C, strain NPR1, active compounds read low 0.928 | locus YNL209W, strain ssb2, active compounds read low 0.973 | locus YNL248C, strain rpa49, active compounds read low 1.04 | locus YNL322C, strain KRE1 (second series), active compounds read low 0.977 | locus YNR049C, strain mso1, active compounds read low 0.969 | locus YOR001W, strain rrp6, active compounds read low 0.923 | locus YOR070C, strain gyp1, active compounds read low 1 | locus YOR080W, strain dia2, active compounds read low 0.96 | locus YOR083W, strain WHI5, active compounds read low 1.04 | locus YOR106W, strain vam3, active compounds read low 1.03 | locus YOR231W, strain MKK1, active compounds read low 0.952 | locus YOR265W, strain rbl2, active compounds read low 0.987 | locus YOR270C, strain vph1, active compounds read low 1.06 | locus YOR290C, strain snf2, active compounds read low 1.01 | locus YPL051W, strain arl3, active compounds read low 1.01 | locus YPL078C, strain atp4, active compounds read low 1.04 | locus YPL106C, strain sse1, active compounds read low 0.931 | locus YPL240C, strain hsp82, active compounds read low 0.963 | locus YPL256C, strain CLN2, active compounds read low 0.942

Nc1ncnc2c1ncn2C1OC2COP(O)(=S)O[C@@H]2[C@@H]1O (some centres undefined)
inactive: locus YAL013W, strain DEP1, active compounds read low 1.01 | locus YAL040C, strain CLN3, active compounds read low 1.01 | locus YDR150W, strain NUM1, active compounds read low 1.02 | locus YDR363W, strain ESC2, active compounds read low 0.99 | locus YER002W, strain NOP16, active compounds read low 0.989 | locus YGR078C, strain PAC10, active compounds read low 1 | locus YJR075W, strain HOC1, active compounds read low 0.997 | locus YNL128W, strain TEP1, active compounds read low 1.01 | locus YNL153C, strain GIM3, active compounds read low 1.03 | locus YNL175C, strain NOP13, active compounds read low 1.03 | locus YNL197C, strain WHI3, active compounds read low 1.02 | locus YNL224C, strain SQS1, active compounds read low 1.02 | locus YOR083W, strain WHI5 (second series), active compounds read low 0.997 | locus YPL241C, strain CIN2, active compounds read low 1.01
